Measurements: PubChem BioAssay
“And” between values parts separate entries of the source, which are not always exact repeats. Identical values can stand only once. Values without a mark were called inactive. The rule behind the calls is not given here.

Assay: inhibitors of hydroxyurea-induced Chk1 phosphorylation, primary screen, imaging, HeLa, phospho-Chk1 antibody, percent positive cells (AID 1186)
Conditions: hydroxyurea-induced phospho-Chk1 immunofluorescence imaging, higher = more signal
For C=CCN(C(=O)C1N(CCOCCO)C(=O)C2C(C(=O)O)C3C=CC21O3)C(C)(C)C (centres undefined), the z-score was -0.262 and -0.147. With C=CC[C@H](O)c1ccc(OCCO)cc1 the z-score was -0.23 and 0.182. For CC(C)N1CC=CC23O[C@@H]4C=CCCOC(=O)C4[C@H]2C(=O)N(C(C)CO)[C@@H]3C1=O (some centres undefined), the z-score was -0.161 and -0.496. In the case of C=CCN(Cc1ccccc1)C(=O)C1N(CCCCCCO)C(=O)C2C(C(=O)O)C3C=CC21O3 (centres undefined), the z-score is reported as 0.909 and 0.53. In the case of C=C[C@H](C)[C@@H](O)c1ccc(OCCO)cc1, the z-score is reported as 0.845 and -1.4. For CC(CO)N1C(=O)[C@@H]2C3C(=O)OCCC=C[C@H]3OC23C=CCN(Cn2nnc4ccccc42)C(=O)[C@@H]13 (some centres undefined), the z-score was 0.787 and 0.875. With C=CCN(C(=O)C1N(C(C)(C)CO)C(=O)C2C(C(=O)O)C3C=CC21O3)C(C)(C)C (centres undefined) the z-score was -0.518 and 1.17. For CCOC(=O)C[C@H]1[C@H](OC(=O)c2ccccc2-c2ccccc2)[C@@H](NC(=O)Cc2ccc(OC)cc2)c2cc(OCCCO)ccc2N1C(=O)c1ccc2ccccc2n1, the z-score was -0.015 and -0.308. In the case of C=CCN(CCCCC)C(=O)C1N(c2ccc(CCO)cc2)C(=O)C2C(C(=O)O)C3C=CC21O3 (centres undefined), the z-score is reported as -0.0956 and 0.477. With C=CCN(CCCC)C(=O)C1N(c2ccc(CCO)cc2)C(=O)C2C(C(=O)O)C3C=CC21O3 (centres undefined) the z-score was 0.147 and -0.608. With C=CCN(Cc1ccccc1)C(=O)C(c1cccs1)N(C(=O)/C=C\C(=O)O)c1c(Cl)cccc1CO (centres undefined) the z-score was -0.347 and 0.628. With CCOC(=O)c1ccc(NC(=O)O[C@H]2[C@H](OC(=O)Nc3ccccc3)[C@H](OC(=O)Nc3ccccc3)[C@@H](OC)O[C@@H]2CO)cc1 the z-score was 0.143 and 0.494. With C=C[C@H](C)[C@H](O)c1ccc(O)c2ccccc12 the z-score was -1.1 and -1.31. For C=CCN(C(=O)C1N(CCCCCCO)C(=O)C2C(C(=O)O)C3C=CC21O3)C(C)(C)C (centres undefined), the z-score was -0.178 and -0.102.
